# A selection: hits, their analogues and other compounds. The true share with any hit is near 11%.
# HEK cytotox: HEK 293 cell cytotoxicity. HEK 293 viability, ATP luminescence (CellTiter-Glo), 48-72 h. Potency, µM (highest dose often 115 µM), inactives show at the top dose activity change, negative = cytotoxicity, hits mostly inhibitors. actives 6.6% (n = 94,000). AID 1345083; further: on the % scale 0 is the no-effect control and ±100 the full control effect; nearly all actives have a fitted effect of over 60% in size
#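 250 HEK 293 cells/well; compound by pintool; incubated 48 or 72 hr at 37 degree Celsius; CellTiter-Glo added, 10 min RT, luminescence imaged.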
# FLuc inh-1: blocks purified firefly luciferase enzyme activity | P08659 | purified P. pyralis luciferase, luminescence, biochemical | Potency, µM (titrated, usually from 115 µM), usual class: inhibitors | actives 2.5% (n = 76,000) | AID 1347043; further: on the % scale 0 is the no-effect control and ±100 the full control effect; nearly all actives have a fitted effect of over 65% in size
#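 Luminescence read by CCD imager after adding enzyme (10nM final) to wells holding compound, titrated in qHTS. Substrates 10uM each D-luciferin and ATP; buffer 50mM Tris acetate pH 7.5, 10mM Mg acetate, Tween-20, BSA.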
# NPR1 antag: blocks ANP-stimulated signaling of human Npr1 receptor | AID 1347048 | Potency, µM (doses to about 46.3 µM), inactives show at the highest dose activity change, negative = inhibition, actives largely listed as inhibitors | HEK293 hNpr1 GloSensor cGMP, ANP-stimulated luminescence | P16066 | actives 1.6% (n = 76,000); calls by dose curve; further: on the % scale 0 is the no-effect control and ±100 the full control effect; nearly all actives have a fitted effect of over 60% in size
# Target sequence (P16066 whole entry, looked up): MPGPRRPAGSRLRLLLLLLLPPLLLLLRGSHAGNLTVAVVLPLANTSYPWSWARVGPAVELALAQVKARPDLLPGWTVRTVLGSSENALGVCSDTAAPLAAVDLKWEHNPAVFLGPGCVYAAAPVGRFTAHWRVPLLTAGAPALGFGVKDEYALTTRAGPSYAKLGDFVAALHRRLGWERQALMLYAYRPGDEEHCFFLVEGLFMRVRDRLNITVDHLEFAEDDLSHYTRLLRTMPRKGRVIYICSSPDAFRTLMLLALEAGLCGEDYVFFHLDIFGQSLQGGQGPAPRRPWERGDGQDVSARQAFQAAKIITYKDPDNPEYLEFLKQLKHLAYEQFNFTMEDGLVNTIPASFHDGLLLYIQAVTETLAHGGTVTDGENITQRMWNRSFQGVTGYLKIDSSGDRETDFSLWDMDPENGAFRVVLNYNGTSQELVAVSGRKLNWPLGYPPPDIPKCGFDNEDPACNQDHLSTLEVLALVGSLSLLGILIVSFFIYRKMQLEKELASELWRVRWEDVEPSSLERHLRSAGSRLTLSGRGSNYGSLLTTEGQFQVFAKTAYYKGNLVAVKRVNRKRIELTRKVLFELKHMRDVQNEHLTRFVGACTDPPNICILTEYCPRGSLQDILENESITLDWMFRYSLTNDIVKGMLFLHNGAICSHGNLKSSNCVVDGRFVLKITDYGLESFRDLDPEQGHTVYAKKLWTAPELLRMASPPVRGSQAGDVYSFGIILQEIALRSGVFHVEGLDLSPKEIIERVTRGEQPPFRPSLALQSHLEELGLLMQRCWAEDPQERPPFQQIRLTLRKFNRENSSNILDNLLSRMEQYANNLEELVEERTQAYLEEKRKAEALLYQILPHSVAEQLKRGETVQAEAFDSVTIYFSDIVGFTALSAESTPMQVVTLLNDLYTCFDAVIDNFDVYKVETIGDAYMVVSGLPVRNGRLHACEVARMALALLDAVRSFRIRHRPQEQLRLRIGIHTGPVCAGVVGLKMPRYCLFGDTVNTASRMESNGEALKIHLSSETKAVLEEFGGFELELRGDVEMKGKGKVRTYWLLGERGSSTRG
#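 Compound pre-incubated 30 min at room temperature on GloSensor-loaded HEK293 cells stably carrying hNpr1 and the pGS-40F cGMP biosensor. Stimulation uses hNppA at 0.1 nM final; luminescence is taken at baseline and 20 min post-agonist.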
# NIH3T3 tox: kills NIH 3T3 cells | NIH 3T3 viability, CellTiter-Glo ATP luminescence, 48-72 h | Potency, µM (titrated, usually from 96.7 µM), for inactives: at the top dose activity change, negative = cytotoxicity, hits mostly inhibitors | actives 4.3% (n = 94,000) | AID 1345082; further: on the % scale 0 is the no-effect control and ±100 the full control effect; nearly all actives have a fitted effect of over 55% in size
#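 ATP-dependent luminescence (CellTiter-Glo) served as the viability signal for NIH 3T3 cells treated with compound for 48 or 72 hr at 37 °C.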
# FLuc SDR no ATP: binders stabilizing firefly luciferase, without ATP | shares compounds with FLuc inh-1 | Purified FLuc-C-HiBiT, Nano-Glo HiBiT luminescence, no ATP | Potency, µM (titrated, usually from 32.7 µM), for inactives: top-dose activation (signal gain), hits mostly activators | actives 7.8% (n = 1,300); further: nearly all actives have a fitted effect of over 55% in size
# FLuc SDR ATP: firefly luciferase binding stabilization, ATP added | shares compounds with FLuc inh-1 | actives 8.7% (n = 1,300) | purified FLuc-C-HiBiT + ATP, HiBiT complementation luminescence | Potency, µM (doses to about 32.7 µM), for the others: at the highest dose activation (gain of signal), hits mostly activators | AID 1963319;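 further: signal reports ligand binding via conformational change of the enzyme rather than luciferase catalysis; % of control where 0% means no effect; nearly all actives have a fitted effect of over 55% in size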
# FLuc inh-2: blocks firefly luciferase enzymatic activity; shares compounds with FLuc inh-1; purified FLuc-C-HiBiT enzyme, luciferin luminescence; Potency, µM (highest dose often 32.7 µM), inactives show at the top dose activity change, negative = inhibition, actives largely listed as inhibitors; actives 42% (n = 1,300); further: on the % scale 0 is the no-effect control and ±100 the full control effect; nearly all actives have a fitted effect of over 70% in size
# * = called active by the depositor; i = inactive; ? = inconclusive; . = not tested or not shown; [ ] = remark or other dose. Unless noted, the call rests on the fitted dose curve; in most records, active means well fitted curve in the direction sought with a large enough effect; inconclusive means small, poorly fitted or top-dose-only effect, or another doubt; inactive means no such curve, though single readings can be large; an effect the other way counts as inactive or inconclusive. Potency means the concentration at half of the fitted maximal effect.
SMILES,HEK cytotox,FLuc inh-1,NPR1 antag,NIH3T3 tox,FLuc SDR no ATP,FLuc SDR ATP,FLuc inh-2
CS(=O)(=O)Nc1ccc(-c2nc3ccccc3s2)cc1,.,.,.,.,?,?,2.2µM*
CC(=O)N1CCC(=O)N(Cc2ccccc2)Cc2cc(F)ccc21,-15%,.,.,?,.,.,.
COc1ccc(-c2nc3ccccc3o2)cc1NC(=O)c1cccnc1,.,.,.,.,18%,11%,?
O=C(c1ccc(F)cc1)N1CCCN(c2cc(-c3ccc(F)cc3)[nH]n2)CC1,?,i,-1%,-24%,.,.,.
O=C(Nc1ccc(O)c(-c2nc3ccccc3s2)c1)c1cc2ccccc2o1,.,.,.,.,14%,10%,-1%
O=C1C[C@H]2CC[C@@H](CN1)N2Cc1ccc(OCc2ccccc2)cc1,?,11µM*,?,?,13%,11%,?
CCCCNc1nc(N)c2[nH]c(=O)n(Cc3ccc(OCCN(C)C)nc3)c2n1,.,.,.,.,11%,8%,-5%
Cc1ccc2nc(-c3ccc4nc(-c5ccc(NC(=O)c6cccc(Cl)c6)cc5)sc4c3)sc2c1S(=O)(=O)O,.,.,.,.,2%,3%,?
CC(C)NC(=O)c1cc2n(n1)CC(c1ccc3c(c1)OCO3)OC2 (stereo unspecified),?,i,0%,?,.,.,.
Cc1ccc(C(=O)N2CCC(n3cnnc3-c3ccccc3)CC2)cc1C,i,.,.,-2%,.,.,.
O=C(COc1ccccc1)NC1CCN(c2cc(-c3ccccc3)[nH]n2)CC1,?,i,-30%,?,.,.,.
COc1ccccc1CC(=O)NCc1nnc2cc(-c3nc(C4CC4)no3)ccn12,-18%,i,-6%,-14%,.,.,.
Cc1cn2nc(C(=O)Nc3ccc(N(C)C)cc3)cc2c(N2CCCC2)n1,?,5µM*,10%,?,13%,13%,?
COc1ccc(CN2C[C@H](O)C[C@H]2c2nc(-c3ccc(OC)cc3)no2)cc1,?,11µM*,?,-30%[174 µM],-1%[49.3 µM],1%[49.3 µM],?
CCNC(=O)N[C@@H]1C=C[C@@H](c2c(C)nn(-c3ccc(F)cc3)c2C)C1,89µM*,6.3µM*,20µM*,?,26%[49.3 µM],?,?
Nc1nc2c([nH]c(=O)n2[C@H]2C[C@H](O)[C@@H](CO)O2)c(=O)[nH]1,.,.,.,.,11%,8%,7%
COc1ccc(S(=O)(=O)N2CCC(c3noc(-c4cccnc4)n3)C2)cc1 (stereo unspecified),-8%,i,-7%,-26%,.,.,.
Cc1nnc2ccc(N3CCCN(C(=O)NC(C)C)CC3)nn12,-7%[172 µM],.,.,i,.,.,.
CC(=O)Nc1cc(-c2nc3ccccc3s2)ccc1C,.,.,.,.,29%,20%,?
COCCNC(=O)C1CCN(C(=O)c2nnn3c2COC(c2ccc(C)cc2)C3)CC1 (stereo unspecified),9%,5.6µM*,-2%,i,12%,?,?
Cc1ccc(-c2cc3c(=O)n(CCNC(=O)c4ccc(C)s4)ccn3n2)c(C)c1,?,4.5µM*,0%,?,27%,?,7µM*
CC(C)NC(=O)C1CCCN1Cc1ccc(-c2cncnc2)cc1 (stereo unspecified),5%[172 µM],.,.,-3%[138 µM],.,.,.
CCOC(=O)c1ccc(NC2SC(=O)N(Cc3cccc(C(=O)O)c3)C2=O)cc1 (stereo unspecified),.,.,.,.,14%,?,?
COC(=O)CNC(=O)C1CCCN(c2nccc(Nc3ccccc3OC)n2)C1 (stereo unspecified),-9%,.,.,-24%,.,.,.
c1coc(-c2nc3nccc(-c4ccc5c(c4)OCCCO5)n3n2)c1,?,1.3µM*,?,?,?,?,1.8µM*
SMILES,HEK cytotox,FLuc inh-1,NPR1 antag,NIH3T3 tox,FLuc SDR no ATP,FLuc SDR ATP,FLuc inh-2
CC(=O)c1ccc(NC(=O)CCc2c(C)nc3cc(-c4ccc(Cl)cc4)nn3c2C)cc1,.,.,.,.,19%,?,?
CC(=O)Nc1ccc(CNC[C@H]2COCc3nc4c(C)cccc4n32)cc1,?,i,?,-16%[138 µM],.,.,.
CC(C)COc1ccc(C(=O)Nc2onc3c2CCCC3)cc1,.,.,.,.,28%,?,2µM*
O=C1Nc2ccc(-c3cccs3)cc2C(=O)N2CC[C@H](NS(=O)(=O)c3ccc(Cl)cc3)C[C@@H]12,?,i,-2%,?,.,.,.
CC1=C[C@@H](CNC(=O)CCCC(=O)O)[C@H](C(C)C)C[C@H]1Cc1nc2ccccc2n1C,-12%[172 µM],i,1%[70.6 µM],-7%[138 µM],.,.,.
CCCN1CCN(C(=O)c2c(C)sc3ccn(CC(C)C)c(=O)c23)CC1,-1%,i,3%,i,.,.,.
CCOCCN1C(=O)COC[C@@H]1[C@H](O)c1ccc(NC(=O)Cc2ccccc2)cc1,1%[172 µM],i,-16%[70.6 µM],-19%[138 µM],.,.,.
Cc1ccc(-c2cccc(COc3cnc4c(ccn4CC(=O)O)c3)c2)c(C)c1,.,.,.,.,14%[49.3 µM],7%[49.3 µM],-13%[49.3 µM]
COc1ccc2nc(-c3ccc(N4CCN(C(=O)OC(C)(C)C)CC4)cc3)sc2c1,.,.,.,.,16%,9%,?
O=C(Nc1ccc(Cl)cc1)Nc1ccc2n(c1=O)C[C@H]1C[C@@H]2CN(C(=O)c2ccc3ccccc3c2)C1,28µM*,14µM*,-23%,40µM*,13%,8%,?
COc1ccc2ccc(OCc3nc(C(=O)N4CCC(NC(C)=O)CC4)co3)cc2c1,?,i,-23%,?,.,.,.
COc1ccc(OC2CCN(C3CCCC3)CC2)c(C(=O)NCCCN2CCCC2=O)c1,-22%,i,2%,-12%,.,.,.
COC(=O)[C@@H]1Cc2ncn(Cc3ccc(Cl)cc3)c2CN1C(=O)c1ccccc1,4%[172 µM],i,1%[70.6 µM],-27%[174 µM],.,.,.
C[C@H](C(=O)NCCN1CCOCC1)C1CC[C@@]2(C)Cc3sc(CSc4ccccc4)nc3[C@@H](C)[C@@H]2[C@H]1O (stereo partly specified),40µM*,11µM*,10µM*,?,12%,11%,?
Cc1ccc(C(=O)Nc2ccc3oc(-c4ccccc4C)nc3c2)cc1,.,.,.,.,14%,9%,-1%
COc1cccc(NC(=O)c2ccc3c(c2)N(C)C2CCCN2C3=O)c1 (stereo unspecified),-15%,?,-10%,-3%,.,.,.
Cc1ccc(-c2noc(-c3nc(C(C)C)no3)n2)cc1,-10%,7.1µM*,-20%,-5%,10%,11%,?
O=C(C1CCCN1C(=O)c1ccccc1F)N1CCC(c2nc3ccncc3[nH]2)C1 (stereo unspecified),-3%,.,.,0%,.,.,.

# Source: PubChem BioAssay (National Center for Advancing Translational Sciences (NCATS))
